Source: PubChem BioAssay (EPA / NIEHS)
Results filed as inconclusive are left out. Some structures have more than one record in an assay (separate samples or runs), and their calls can disagree. Active and inactive are the calls of the source. The calls were made as follows, unless noted: active = hit-call score of the fitted dose curve at least 0.9, where 1 is the maximum; inconclusive = response in the unintended direction; inactive = score below 0.9.

Columns and labels:
[1] = molecular target: Peroxisome proliferator-activated receptor gamma (Homo sapiens) (UniProt P37231); test: NVS_NR_hPPARg: NovaScreen (NVS) Nuclear Receptor Binding Assay for human Peroxisome Proliferator-activated Receptor gamma (PPARg) (AID 2283370)
Summary of the method: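 Cell-free fluorescence polarization binding to human PPARg protein, read 2 h after dosing. Primary screen in duplicate at 25 uM, actives followed in concentration series; loss of signal relative to DMSO scored.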

[2] = molecular target: Estrogen receptor (Homo sapiens) (UniProt P03372); test: OT_ERa_GFPERaERE_0480: Odyssey Thera (OT) 8-hour HeLa Transcription Induction Assay for Estrogen Receptor (AID 2283381; active = hit-call score of the fitted dose curve at least 0.9, where 1 is the maximum; inactive = score below 0.9)
Summary of the method: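 Fluorescence microscopy with high-content image analysis measures ERE-driven GFP induction in HeLa cells at 8 h post-dose. Increases fitted against DMSO baseline.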

[3] = molecular target: Estrogen receptor (Homo sapiens) (UniProt P03372); test: OT_ERa_GFPERaERE_0120: Odyssey Thera (OT) 2-hour HeLa Transcription Induction Assay for Estrogen Receptor (AID 2283382)
Summary of the method: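 Fluorescence-microscopy images of the GFP-ERα/ERE reporter, scored by high-content image algorithms, give the readout. HeLa exposure lasted 2 h, and only signal increase over DMSO was fitted.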

[4] = molecular target: Retinoic acid receptor RXR-alpha (Homo sapiens) (UniProt P19793); test: OT_NURR1_NURR1RXRa_1440: Odyssey Thera (OT) 24-hour HEK293T Protein Complementation Assay for Nurr1/retinoid X receptor (RXR) (AID 2283386)
Summary of the method: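 Gain in fluorescence, fitted relative to DMSO, reflects Nurr1–RXRα association in HEK293T cells after 24 h dosing. Bait and prey are each linked to a reporter-protein fragment that reassembles on interaction.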

[5] = molecular target: human Adenosine Transporter (Adot), SLC29A1 (gene 2030) (UniProt Q99808); test: NVS_TR_hAdoT: NovaScreen (NVS) Transporter Assay for human Adenosine Transporter (Adot) (AID 2283368)
Summary of the method: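 Binding displacement on U937 extracted protein, read 1 h post-dose by filtration and scintillation counting. Primary duplicate test at 25 uM, then singleton concentration series with 50 uM top; DMSO baseline.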

[6] = test system: guinea pig Dopamine Transporter (DAT), gene 100714898; test: NVS_TR_gDAT: NovaScreen (NVS) Transporter Assay for guinea pig Dopamine Transporter (DAT) (AID 2283369);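 also: active compounds lower bound radioligand signal relative to DMSO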
Summary of the method: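 Guinea pig striatal membranes, cell-free radioligand binding with filter-based scintillation counting, read 2 h after dosing. Loss of signal versus DMSO baseline; single-concentration primary (25 uM) then concentration-response up to 50 uM.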

[7] = molecular target: human Dopamine Transporter (DAT), SLC6A3 (gene 6531) (UniProt Q01959); test: NVS_TR_hDAT: NovaScreen (NVS) Transporter Assay for human Dopamine Transporter (DAT) (AID 2283374);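 also: activity means loss of bound radioligand signal relative to DMSO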
Summary of the method: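 Extracted human SLC6A3 protein incubated 1 h with radioligand and test chemical; bound fraction separated on filters and counted. Single 25 uM duplicate screen preceded concentration-response follow-up; positive and negative controls on every plate.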

[8] = molecular target: rat Serotonin Transporter (SERT), Slc6a4 (gene 25553) (UniProt P31652); test: NVS_TR_rSERT: NovaScreen (NVS) Transporter Assay for rat Serotonin Transporter (SERT) (AID 2283375)
Summary of the method: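 Rat forebrain membranes; radioligand displacement at SERT read by filter-based scintillation counting, 1 h after dosing. Screened in duplicate at 25 uM, actives then run in concentration series; loss of signal versus DMSO baseline.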

[9] = molecular target: human Norepinephrine Transporter (NET), SLC6A2 (gene 6530) (UniProt P23975); test: NVS_TR_hNET: NovaScreen (NVS) Transporter Assay for human Norepinephrine Transporter (NET) (AID 2283377);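 also: cell-free membrane protein extracted from CHO cells expressing human NET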;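 as to AC50: displacement of radioligand from human NET seen as loss of scintillation signal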
Summary of the method: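 In this cell-free binding screen, chemicals at 25 uM (duplicate) compete with a radioligand for CHO-derived human NET over 1 hour, with filter-based radiodetection.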

[10] = molecular target: Retinoic acid receptor RXR-alpha (Homo sapiens) (UniProt P19793); test: OT_NURR1_NURR1RXRa_0480: Odyssey Thera (OT) 8-hour HEK293T Protein Complementation Assay for Nurr1/retinoid X receptor (RXR) (AID 2283385)
Summary of the method: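 Interaction of Nurr1 with RXRα read as reconstituted reporter fluorescence in a HEK293T fragment-complementation system, 8 h post-treatment; increase over DMSO baseline analysed.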

[11] = molecular target: Peroxisome proliferator-activated receptor gamma (Homo sapiens) (UniProt P37231); test: OT_PPARg_PPARgSRC1_0480: Odyssey Thera (OT) 8-hour Protein-Complementation Assay for Peroxisome Proliferator-activated Receptor Gamma / SRC-1 Co-activator (AID 2283387)
Summary of the method: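 Read-out: 488 nm N/C fluorescence ratio from complemented Venus YFP fragments, ≥350 cells per image, gain-of-signal fitted against DMSO baseline. Fusions of PPARg/SRC-1 with IFP1/IFP2 expressed transiently in HEK293T; compounds applied 8 h.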

[12] = molecular target: Peroxisome proliferator-activated receptor gamma (Homo sapiens) (UniProt P37231); test: OT_PPARg_PPARgSRC1_1440: Odyssey Thera (OT) 24-hour Protein-Complementation Assay for Peroxisome Proliferator-activated Receptor Gamma/ SRC-1 Co-activator (AID 2283388)
Summary of the method: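 HEK293T transiently transfected with PPARg/SRC-1 split-Venus YFP fusions 48 h before dosing, then treated 24 h at 37C. Fixed cells imaged; nuclear/cytoplasmic 488 nm fluorescence ratio, gain of signal versus DMSO.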

[13] = CEETOX_H295R_11DCORT: CeeTox H295R High-throughput Steroidogenesis Assay for 11-Deoxycortisol (11DCORT) (AID 2283432; active = hit-call score of the fitted dose curve at least 0.9, where 1 is the maximum; inactive = score below 0.9;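 as to AC50: 11-deoxycortisol secreted into the medium measured by LC-MS/MS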); conditions: actives raise or lower the signal
Summary of the method: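 H295R cells; 10 uM forskolin prestim 48 h; compound in 0.1% DMSO 48 h; media extracted with MTBE; 11-deoxycortisol by LC-MS/MS, 7-point standard curve; gain/loss vs DMSO baseline; viability by MTT in same wells.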

[14] = CEETOX_H295R_OHPREG: CeeTox H295R High-throughput Steroidogenesis Assay for OH-Pregnenolone (OHPREG) (AID 2283434; active = hit-call score of the fitted dose curve at least 0.9, where 1 is the maximum; inactive = score below 0.9); conditions: actives raise or lower the signal
Summary of the method: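 Readout: HPLC-MS/MS of 17alpha-hydroxypregnenolone in medium after 48 h chemical exposure of H295R cells pretreated with forskolin. Values fitted bidirectionally relative to DMSO; chemicals reducing viability to 20–70% were retested after 10-fold dilution.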

[15] = CEETOX_H295R_OHPROG: CeeTox H295R High-throughput Steroidogenesis Assay for OH-Progesterone (OHPROG) (AID 2283435; active = hit-call score of the fitted dose curve at least 0.9, where 1 is the maximum; inactive = score below 0.9); conditions: actives raise or lower the signal
Summary of the method: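 Medium steroid levels read by LC-MS/MS after 48 h chemical treatment (0.1% DMSO) of human adrenal H295R cells that had been forskolin-primed (10 uM, 48 h). Gain or loss fitted against DMSO; MTT cytotoxicity checked per well.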

[16] = molecular target: Estrogen receptor beta (Homo sapiens) (UniProt Q92731); test: OT_ER_ERbERb_1440: Odyssey Thera (OT) 24-hour HEK293T Protein-Complementation Assay for Estrogen Receptor-beta/-beta Homodimer (AID 2283380);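 also: fluorescence gain from ER beta LBD homodimer complementation read by laser scanning cytometry; scored as signal increase over DMSO baseline for both agonists and antagonists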
Summary of the method: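 HEK293T cells stably expressing human ER-beta LBD (aa 310-547) PCA homodimer pair, dosed 24 h; formaldehyde-fixed, Draq5-stained. Readout: increase in nuclear (agonist) or nuclear plus cytoplasmic (antagonist) fluorescence intensity versus DMSO, gain-of-signal fitting.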

[17] = molecular target: mouse Estrogen Receptor alpha (Era), Esr1 (gene 13982) (UniProt P19785); test: NVS_NR_mERa: NovaScreen (NVS) Nuclear Receptor Binding Assay for mouse Estrogen Receptor alpha (Era) (AID 2283378);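 also: hit means loss of bound radioligand signal relative to DMSO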
Summary of the method: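 Cell-free radioligand competitive displacement binding, read by filter-based scintillation counting 18 h after dosing. Primary screen run in duplicate at 25 uM, actives retested in concentration series; loss of signal versus DMSO.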

[18] = molecular target: Bile acid receptor (Homo sapiens) (UniProt Q96RI1); test: OT_FXR_FXRSRC1_0480: Odyssey Thera (OT) 8-hour HEK293T Protein-Complementation Assay for Farnesoid X receptor/SRC-1 Co-activator (AID 2283383)
Summary of the method: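 Binding of FXR to coactivator SRC-1 was read as fluorescence from a reconstituted split reporter in HEK293T cells, 8 h after chemical addition. Only increases in signal versus DMSO were fit.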

Measured: AC50

Bile acid receptor (Homo sapiens), sequence (Q96RI1 whole entry, looked up): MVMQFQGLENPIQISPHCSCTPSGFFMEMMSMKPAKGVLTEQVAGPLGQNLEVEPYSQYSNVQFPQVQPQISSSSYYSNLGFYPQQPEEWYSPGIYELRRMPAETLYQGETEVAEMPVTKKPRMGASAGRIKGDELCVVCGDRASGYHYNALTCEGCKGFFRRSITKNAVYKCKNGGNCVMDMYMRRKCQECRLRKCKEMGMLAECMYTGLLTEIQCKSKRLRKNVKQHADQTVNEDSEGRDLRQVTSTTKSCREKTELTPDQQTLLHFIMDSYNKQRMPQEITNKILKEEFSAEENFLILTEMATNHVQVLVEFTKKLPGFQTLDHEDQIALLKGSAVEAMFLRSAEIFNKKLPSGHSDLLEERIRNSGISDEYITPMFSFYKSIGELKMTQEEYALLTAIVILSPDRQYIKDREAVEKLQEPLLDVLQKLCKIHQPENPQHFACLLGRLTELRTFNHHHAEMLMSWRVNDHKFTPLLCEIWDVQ
Estrogen receptor (Homo sapiens), sequence (P03372 whole entry, looked up): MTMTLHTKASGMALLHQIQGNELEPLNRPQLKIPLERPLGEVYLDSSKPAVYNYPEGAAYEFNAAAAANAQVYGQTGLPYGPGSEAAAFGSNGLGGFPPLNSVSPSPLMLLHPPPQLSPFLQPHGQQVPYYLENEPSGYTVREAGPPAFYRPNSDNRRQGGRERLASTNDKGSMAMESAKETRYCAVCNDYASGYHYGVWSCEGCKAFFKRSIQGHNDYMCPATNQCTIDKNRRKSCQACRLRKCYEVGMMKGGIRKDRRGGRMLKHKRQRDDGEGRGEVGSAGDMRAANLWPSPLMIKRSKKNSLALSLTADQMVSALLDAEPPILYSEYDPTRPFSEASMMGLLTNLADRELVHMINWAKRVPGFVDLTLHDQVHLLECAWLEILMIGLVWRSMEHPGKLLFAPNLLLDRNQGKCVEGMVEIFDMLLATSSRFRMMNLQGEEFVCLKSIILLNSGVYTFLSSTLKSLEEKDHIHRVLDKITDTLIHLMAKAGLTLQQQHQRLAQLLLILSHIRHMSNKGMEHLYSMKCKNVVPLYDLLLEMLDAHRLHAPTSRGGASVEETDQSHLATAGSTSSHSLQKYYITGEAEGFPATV
Retinoic acid receptor RXR-alpha (Homo sapiens), sequence (P19793 whole entry, looked up, the tested form may be a part): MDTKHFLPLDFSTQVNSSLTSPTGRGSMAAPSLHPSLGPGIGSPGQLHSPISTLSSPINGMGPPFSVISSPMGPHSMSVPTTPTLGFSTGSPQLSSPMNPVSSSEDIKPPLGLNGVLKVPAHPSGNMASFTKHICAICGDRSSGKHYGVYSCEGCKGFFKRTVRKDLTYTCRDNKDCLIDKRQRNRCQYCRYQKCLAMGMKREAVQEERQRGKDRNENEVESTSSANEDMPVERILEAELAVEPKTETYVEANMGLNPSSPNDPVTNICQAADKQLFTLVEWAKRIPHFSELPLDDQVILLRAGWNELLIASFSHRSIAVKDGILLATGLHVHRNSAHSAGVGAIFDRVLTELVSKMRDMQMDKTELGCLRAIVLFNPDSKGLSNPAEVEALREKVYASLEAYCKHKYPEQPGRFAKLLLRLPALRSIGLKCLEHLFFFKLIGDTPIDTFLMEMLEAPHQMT
human Norepinephrine Transporter (NET), SLC6A2 (gene 6530), sequence (P23975 whole entry, looked up): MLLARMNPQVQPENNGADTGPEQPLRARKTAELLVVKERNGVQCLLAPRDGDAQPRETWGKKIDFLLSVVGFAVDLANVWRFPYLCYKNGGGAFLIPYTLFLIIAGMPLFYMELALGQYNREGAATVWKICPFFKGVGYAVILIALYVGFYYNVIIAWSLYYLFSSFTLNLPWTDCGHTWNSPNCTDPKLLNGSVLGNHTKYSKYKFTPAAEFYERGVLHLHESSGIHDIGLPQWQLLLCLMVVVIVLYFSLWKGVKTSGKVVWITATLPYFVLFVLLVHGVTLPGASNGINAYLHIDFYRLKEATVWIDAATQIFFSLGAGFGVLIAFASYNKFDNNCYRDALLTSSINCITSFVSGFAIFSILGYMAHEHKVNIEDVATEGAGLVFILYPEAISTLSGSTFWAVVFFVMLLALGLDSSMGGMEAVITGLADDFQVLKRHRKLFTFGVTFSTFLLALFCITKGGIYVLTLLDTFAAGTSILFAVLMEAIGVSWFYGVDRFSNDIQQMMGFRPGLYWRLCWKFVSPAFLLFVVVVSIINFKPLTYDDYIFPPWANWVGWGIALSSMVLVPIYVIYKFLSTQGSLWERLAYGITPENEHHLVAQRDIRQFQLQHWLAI
mouse Estrogen Receptor alpha (Era), Esr1 (gene 13982), sequence (P19785 whole entry, looked up): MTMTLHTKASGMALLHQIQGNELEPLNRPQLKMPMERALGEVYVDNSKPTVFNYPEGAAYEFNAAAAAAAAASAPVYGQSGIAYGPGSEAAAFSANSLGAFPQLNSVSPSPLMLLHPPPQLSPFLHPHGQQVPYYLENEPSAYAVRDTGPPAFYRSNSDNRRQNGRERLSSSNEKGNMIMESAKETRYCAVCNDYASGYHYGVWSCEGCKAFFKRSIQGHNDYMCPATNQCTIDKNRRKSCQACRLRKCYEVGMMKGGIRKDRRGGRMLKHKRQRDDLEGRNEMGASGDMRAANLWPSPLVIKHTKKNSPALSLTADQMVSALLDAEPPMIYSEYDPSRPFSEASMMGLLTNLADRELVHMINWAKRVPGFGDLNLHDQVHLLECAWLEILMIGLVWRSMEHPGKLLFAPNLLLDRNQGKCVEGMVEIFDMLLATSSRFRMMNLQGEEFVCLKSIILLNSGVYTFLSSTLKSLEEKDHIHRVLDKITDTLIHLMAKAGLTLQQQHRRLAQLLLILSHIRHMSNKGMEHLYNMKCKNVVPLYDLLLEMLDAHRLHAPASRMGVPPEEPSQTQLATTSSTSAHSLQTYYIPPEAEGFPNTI
Estrogen receptor beta (Homo sapiens), sequence (Q92731 whole entry, looked up, the tested form may be a part): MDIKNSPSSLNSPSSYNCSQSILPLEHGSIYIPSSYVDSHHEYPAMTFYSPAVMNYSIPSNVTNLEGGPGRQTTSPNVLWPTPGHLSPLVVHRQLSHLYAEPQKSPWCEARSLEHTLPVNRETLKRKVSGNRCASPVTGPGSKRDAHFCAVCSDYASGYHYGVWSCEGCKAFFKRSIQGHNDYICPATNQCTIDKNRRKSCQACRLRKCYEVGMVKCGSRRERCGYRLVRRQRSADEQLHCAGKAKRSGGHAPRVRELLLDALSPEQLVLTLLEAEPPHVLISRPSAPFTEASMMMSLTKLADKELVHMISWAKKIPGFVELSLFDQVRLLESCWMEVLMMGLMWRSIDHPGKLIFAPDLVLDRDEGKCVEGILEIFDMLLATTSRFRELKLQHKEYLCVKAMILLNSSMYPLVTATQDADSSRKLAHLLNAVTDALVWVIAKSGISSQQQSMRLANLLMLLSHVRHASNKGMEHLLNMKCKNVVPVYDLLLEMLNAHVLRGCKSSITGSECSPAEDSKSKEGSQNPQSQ
Peroxisome proliferator-activated receptor gamma (Homo sapiens), sequence (P37231 whole entry, looked up, the tested form may be a part): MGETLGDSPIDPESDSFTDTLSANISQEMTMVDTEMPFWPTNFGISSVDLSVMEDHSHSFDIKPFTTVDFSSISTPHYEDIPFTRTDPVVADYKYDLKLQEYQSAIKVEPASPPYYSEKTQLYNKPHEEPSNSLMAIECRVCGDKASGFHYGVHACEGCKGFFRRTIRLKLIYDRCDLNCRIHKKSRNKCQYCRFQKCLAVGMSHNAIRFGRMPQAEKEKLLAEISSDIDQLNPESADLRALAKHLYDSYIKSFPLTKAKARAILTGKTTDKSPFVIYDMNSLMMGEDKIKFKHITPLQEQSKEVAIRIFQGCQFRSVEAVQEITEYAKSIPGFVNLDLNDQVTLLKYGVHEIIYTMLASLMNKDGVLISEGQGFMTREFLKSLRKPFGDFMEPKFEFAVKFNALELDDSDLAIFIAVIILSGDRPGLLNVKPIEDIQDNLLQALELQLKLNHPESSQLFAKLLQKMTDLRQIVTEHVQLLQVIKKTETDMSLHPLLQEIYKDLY
human Dopamine Transporter (DAT), SLC6A3 (gene 6531), sequence (Q01959 whole entry, looked up): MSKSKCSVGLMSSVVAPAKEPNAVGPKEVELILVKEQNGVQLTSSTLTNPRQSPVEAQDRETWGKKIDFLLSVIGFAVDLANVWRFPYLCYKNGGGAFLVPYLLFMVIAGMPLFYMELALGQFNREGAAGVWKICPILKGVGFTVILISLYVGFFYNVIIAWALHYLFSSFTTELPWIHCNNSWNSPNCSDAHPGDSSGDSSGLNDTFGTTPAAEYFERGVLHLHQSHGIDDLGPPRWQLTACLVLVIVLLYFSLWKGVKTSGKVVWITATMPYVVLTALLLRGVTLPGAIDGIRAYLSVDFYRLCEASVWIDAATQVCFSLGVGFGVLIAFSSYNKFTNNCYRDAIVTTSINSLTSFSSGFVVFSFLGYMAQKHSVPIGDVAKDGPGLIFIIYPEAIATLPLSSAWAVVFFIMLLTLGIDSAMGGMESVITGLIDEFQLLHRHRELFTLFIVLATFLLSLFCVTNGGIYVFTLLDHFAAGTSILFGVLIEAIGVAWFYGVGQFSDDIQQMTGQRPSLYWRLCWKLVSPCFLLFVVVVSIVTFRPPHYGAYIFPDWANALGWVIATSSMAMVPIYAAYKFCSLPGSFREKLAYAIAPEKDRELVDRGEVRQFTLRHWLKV
human Adenosine Transporter (Adot), SLC29A1 (gene 2030), sequence (Q99808 whole entry, looked up): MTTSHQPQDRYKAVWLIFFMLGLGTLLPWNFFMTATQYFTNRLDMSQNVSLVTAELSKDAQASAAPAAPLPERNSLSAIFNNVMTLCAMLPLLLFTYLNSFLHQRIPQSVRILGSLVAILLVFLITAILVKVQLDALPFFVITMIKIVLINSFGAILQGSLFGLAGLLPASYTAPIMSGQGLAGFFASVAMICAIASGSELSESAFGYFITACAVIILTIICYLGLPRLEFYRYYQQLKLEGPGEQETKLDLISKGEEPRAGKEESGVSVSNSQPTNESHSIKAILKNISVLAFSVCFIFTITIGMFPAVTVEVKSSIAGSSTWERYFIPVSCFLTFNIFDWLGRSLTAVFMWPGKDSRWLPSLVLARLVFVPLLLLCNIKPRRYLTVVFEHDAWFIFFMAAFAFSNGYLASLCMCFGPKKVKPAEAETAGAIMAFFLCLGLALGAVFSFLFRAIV

CC(C)(C)C1CCC(O)CC1 (stereo unspecified)
inactive: [1] | [2] | [3] | [4]

O=C(c1ccc(OCCN2CCCCC2)cc1)c1c(-c2ccc(O)cc2)sc2cc(O)ccc12
inactive: [10] | [11] | [12] | [13] | [15]
active: [5] 14.6 µM | [6] 2.14 µM | [7] 1.76 µM | [8] 9.25 µM | [9] 0.366 µM | [10] 11.9 µM | [14] 0.35 µM

[O-]/[N+](=N\O)c1ccccc1
inactive: [1] | [16] | [2] | [3] | [11] | [12]

C=C(C)C(N)=O
inactive: [9] | [2] | [3] | [10] | [11] | [12]

CCc1cccc(O)c1
inactive: [17] | [16] | [2] | [3] | [18] | [4] | [11] | [12]

O=S(=O)(O)c1cc(S(=O)(=O)O)c2c(N=Nc3ccccc3)c(O)ccc2c1
inactive: [16] | [2] | [3] | [18]

CCC(C)(C)c1cc(O)c(C(C)(C)CC)cc1O
inactive: [17]

CC(=O)CC(=O)N(C)C
inactive: [17] | [16] | [2] | [3] | [4]

CN(C)CCC=C1c2ccccc2CCc2ccccc21
inactive: [17]

CCOC(=O)C=Cc1ccccc1
active: [9] 25 µM
inactive: [7]

O=C1OC2(c3ccc(O)cc3Oc3cc(O)ccc32)c2ccccc21
active: [17] 25 µM | [18] 13.1 µM
inactive: [9] | [16] | [2] | [3] | [11] | [12]

CCC(C)(CCCC(C)C)OC(C)=O (stereo unspecified)
inactive: [16] | [2] | [3] | [18] | [10] | [11] | [12]

CCCCCCC(C)O (stereo unspecified)
inactive: [17] | [16] | [2] | [3] | [11] | [12]

CCNC(=S)NCC
inactive: [17] | [16] | [2] | [3] | [10] | [4] | [11] | [12]

CC(=O)C1C(=O)C=C(C)OC1=O (stereo unspecified)
inactive: [17] | [16] | [2] | [3] | [18] | [10] | [4] | [11] | [12]

CCC(C)(C)C1CCC(OC)CC1 (stereo unspecified)
inactive: [16] | [2] | [3] | [18] | [10] | [4] | [11] | [12]

Cc1cc(O)c(C)c(C)c1O
inactive: [9]

COc1ccccc1O
inactive: [17] | [16] | [2] | [3] | [18] | [10] | [4] | [11] | [12]

CCC(C)(C)C1CCC(=O)CC1
inactive: [17] | [2] | [3] | [10] | [11] | [12]

FC(F)(F)c1ccc(Cl)c(Cl)c1
inactive: [17] | [16] | [2] | [3] | [4] | [11] | [12]

CCCCCCCCCCCCOCCOS(=O)(=O)O
active: [17] 29.4 µM | [2] 10 µM | [3] 11 µM
inactive: [10] | [11] | [12]

CCCCCCCCCOS(=O)(=O)O
inactive: [2] | [3] | [11] | [12]
active: [17] 12.7 µM

COC(=O)C(C)Oc1ccc(Oc2ncc(C(F)(F)F)cc2Cl)cc1 (stereo unspecified)
inactive: [16] | [2] | [3] | [10] | [4] | [11] | [12]
active: [17] 0.164 µM

CC(O)CN (stereo unspecified)
active: [17] 6.65 µM
inactive: [16] | [2] | [3] | [10] | [11] | [12]

CC(C)Cc1ccccc1
inactive: [8]

CCCCCCCCCO
inactive: [16] | [2] | [3] | [18] | [10] | [11] | [12]

Cc1cccc(O)c1
inactive: [17] | [16] | [2] | [3] | [10] | [11] | [12]

CCCCCC(=O)O[C@]1(C(C)=O)CC[C@H]2[C@@H]3CCC4=CC(=O)CC[C@]4(C)[C@H]3CC[C@@]21C
inactive: [17] | [2] | [3] | [11] | [12] | [15]
active: [16] 12.6 µM | [18] 5.16 µM | [10] 11.9 µM | [4] 26.3 µM | [13] 13.3 µM | [14] 11.4 µM

CCOCC(C)O (stereo unspecified)
inactive: [16] | [2] | [3] | [10] | [4] | [11] | [12]
active: [17] 35 µM

CC/C=C\CCOC(C)OCC (stereo unspecified)
inactive: [17]

CCCc1ccc(O)cc1
inactive: [2] | [3] | [18] | [10] | [4] | [11] | [12] | [13] | [14] | [15]
active: [16] 46.5 µM
